Test [1] can be described thus: inhibitors of TNFa-induced NFkB p65 translocation, primary screen, imaging, HUVEC, MLSMR starter and 10KST1 sets (AID 438;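 active = inhibition above 20% together with a positive visual image hit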;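 also: compound added about 3h40 before a 20 min TNFalpha stimulation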;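 as to inhibition: signal is the nuclear over cytoplasmic p65 intensity ratio per well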). The following applies: HUVEC TNFa-induced p65 nuclear translocation; cell count: measured here: nuclei count (cytotoxicity indicator), at 2.08 µM; inhibition: at 2 µM, stronger effect = higher value, 0% TNFa-plus-vehicle, 100% no-TNFa wells.
Test [2] can be described thus: reduction of polyQ htt aggregates in cells – imaging, exon1htt(103Q)mCFP cells, high-content imaging, primary screen (AID 483;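 active = visual image review flags a hit and inhibition of aggregation exceeds 20%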;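 also: compound exposure lasted 3 days before fixation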;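 as to nuclei count: percent of the per-plate median nuclei count of sample wells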). The following applies: exon1htt(103Q)mCFP cell line, aggregate imaging, at 2 µM; inhibition of aggregation: stronger effect = higher value; nuclei count: measured here: cell count, toxicity.
The nature of test [3]: endothelial E-selectin expression blockers – imaging, HUVEC, immunofluorescence, MLSMR starter and 10KST1 sets, primary screen (AID 487;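 active = visually confirmed hit in the image check and inhibition above 20%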;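 as to inhibition: signal is fraction of cell area covered by stained E-selectin grains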;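 as to nuclei count: 100% = median nuclei count of all wells on the same plate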). The following applies: HUVEC TNFalpha-induced E-selectin immunofluorescence imaging, at 2 µM; inhibition: stronger effect = higher value; nuclei count: measured here: cell number, toxicity.
Test [4] deals with Voltage-gated potassium channel subunit beta-2 (Rattus norvegicus) (UniProt P62483). Nature of the test: inhibitors of rat Kvbeta2 reductase activity – biochemical, NADPH fluorescence, primary screen (AID 622).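 Also: slope of raw intensity against log time taken from 70 to 1610 s.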 The settings on record: recombinant KvBeta, 4-cyanobenzaldehyde reduction, at 10 µM, stronger effect = higher value.
Test [5] shares this target. Nature of the test: enhancers of rat Kvbeta2 NADPH turnover – biochemical, NADPH fluorescence, primary screen (AID 623;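 active = NADPH fluorescence slope more negative than the mean of all samples by about 3 SD, 99.7% confidence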;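 also: fluorescence intensity change per second fitted from 20 to 320 s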). The settings on record: Recombinant KvBeta, NADPH fluorescence decrease slope, 10 min; at 10 µM; stronger effect = lower value.
Test [6] deals with Alpha-2C adrenergic receptor (Homo sapiens) (UniProt P18825). Briefly: compounds altering alpha2C-coupled GIRK flux – cell-based, HEK293 alpha2C/GIRK1/2, thallium flux, primary screen (AID 624;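 active = fluorescence slope after compound addition differing from the mean of all screened samples at 99.7% confidence, in either direction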;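 also: slope of fluorescence ratio to pre-addition baseline per second over 15 to 24 s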). The following applies: thallium flux BTC fluorescence, at 10 µM, actives lie on both sides.
Test [7] in a line: blockers of RIG-like receptor reporter activation – cell-based, Sendai virus stimulus, luciferase, 10K MLSCN set, TLR/RLR signaling modifier project, primary screen (AID 602276;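 active = inhibition at or above 50% at 10 µM; inactive = inhibition below 50%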;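 also: firefly luciferase from ISG56 promoter only with Renilla not read in this screen; 0% = Sendai virus plus DMSO and 100% = medium plus DMSO without virus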). The settings on record: HEK293 RL24 IRF3 luciferase reporter, at 10 µM, stronger effect = higher value. For orientation: In a reporter assay the amount or activity of a reporter protein is the signal.
The nature of test [8]: TLR3 IRF3 reporter activation blockers – cell-based, poly I:C stimulus, luciferase, 10K MLSCN set, primary screen (AID 602277;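 active = inhibition of the reporter signal at or above 50%; inactive = inhibition below 50%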). The settings on record: HEK293-TLR3 RL24 IRF3 luciferase reporter, at 10 µM, stronger effect = higher value.

Calls of active or inactive are those of the source.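 The calls were made as follows, unless noted: active = fluorescence slope higher than the sample average by over 3 SD (cut at about -0.22 in these data, passing the limit was not always enough); inactive = the rest.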

Sequence of Alpha-2C adrenergic receptor (Homo sapiens) (P18825 whole entry, looked up): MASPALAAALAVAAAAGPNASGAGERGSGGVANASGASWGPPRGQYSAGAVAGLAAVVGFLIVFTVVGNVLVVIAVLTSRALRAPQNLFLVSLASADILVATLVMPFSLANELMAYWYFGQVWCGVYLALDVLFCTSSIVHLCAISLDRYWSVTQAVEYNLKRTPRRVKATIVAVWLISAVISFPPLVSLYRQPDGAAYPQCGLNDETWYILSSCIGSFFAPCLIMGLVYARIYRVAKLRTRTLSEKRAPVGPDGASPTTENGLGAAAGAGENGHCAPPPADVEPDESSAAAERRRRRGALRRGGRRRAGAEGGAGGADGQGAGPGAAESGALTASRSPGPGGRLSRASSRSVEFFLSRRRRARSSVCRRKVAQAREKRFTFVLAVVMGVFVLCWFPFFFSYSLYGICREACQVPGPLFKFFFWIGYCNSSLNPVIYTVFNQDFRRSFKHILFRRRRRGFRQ
Sequence of Voltage-gated potassium channel subunit beta-2 (Rattus norvegicus) (P62483 whole entry, looked up): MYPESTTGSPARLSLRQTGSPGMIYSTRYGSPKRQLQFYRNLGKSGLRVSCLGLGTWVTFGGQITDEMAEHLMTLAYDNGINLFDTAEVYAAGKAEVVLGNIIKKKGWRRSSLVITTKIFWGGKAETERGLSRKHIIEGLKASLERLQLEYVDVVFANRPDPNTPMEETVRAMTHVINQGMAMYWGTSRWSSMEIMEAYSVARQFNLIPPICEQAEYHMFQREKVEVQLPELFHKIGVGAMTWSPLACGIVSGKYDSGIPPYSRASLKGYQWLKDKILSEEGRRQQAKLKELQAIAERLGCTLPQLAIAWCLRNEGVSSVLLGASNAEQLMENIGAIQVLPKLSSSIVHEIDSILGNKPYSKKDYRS

On to `CCc1nnc(SCC(=O)NC2CCCCC2)nc1CC`, for which, in test [1], the cell count came out at 774. Besides, the inhibition (usually the relative decrease from the control value, in per cent) was -14.3% (inactive) in test [1], -62.4% (inactive) in test [3], -5.14% (inactive) in test [7] and 5.98% (inactive) in test [8]. Moreover, the inhibition of aggregation in test [2] is 11.4% (inactive). The figures for the nuclei count in test [2] and in test [3] were 105% and 103%, respectively. Moreover, the fluorescence slope in test [4] was -0.536 (inactive). For the same compound, in test [5], the NADPH fluorescence slope was 2e-06 (inactive). Further, the slope in test [6] is 0.00672 (inactive).

For the compound `COC(=O)Nc1ccc(NC(C)=O)cc1`, in test [1], the cell count came out at 398. Besides, the inhibition was -4.4% (inactive) in test [1], 6.8% (inactive) in test [3], -9.94% (inactive) in test [7] and -5.16% (inactive) in test [8]. The inhibition of aggregation in test [2] was 20.9% (inactive). Besides, the nuclei count in test [2] was 82.1%; in test [3], 94.6%. The fluorescence slope in test [4] is -0.493 (inactive). Besides, the NADPH fluorescence slope in test [5] is 6e-05 (inactive). Moreover, in test [6], the slope was 0.00538 (inactive).

Regarding `O=C1c2cccnc2C(=O)N1c1cccc(-c2nc3ccccc3o2)c1`, the cell count in test [1] was found to be 339. The inhibition was 9.1% (inactive) in test [1], -87.2% (inactive) in test [3], 13.3% (inactive) in test [7] and 13.5% (inactive) in test [8]. In test [2], the inhibition of aggregation was 28.9% (inactive). Further, the nuclei count in test [2] came to 84%; in test [3], 117%. Also, the fluorescence slope in test [4] was -0.417 (inactive). Further, the NADPH fluorescence slope in test [5] is -4e-05 (inactive). In test [6], the slope was 0.00507 (inactive).

As for `COCc1nnc(NC(=O)c2ccc(S(=O)(=O)N(C)c3ccccc3)cc2)o1`, in test [1], the cell count was 716. Also, the inhibition is 2.4% (inactive) in test [1], -21% (inactive) in test [3], 13.8% (inactive) in test [7] and 7.35% (inactive) in test [8]. For the same compound, in test [2], the inhibition of aggregation is -2% (inactive). In addition, the nuclei count in test [2] stood at 116%; in test [3], 107%. Moreover, the fluorescence slope in test [4] is -0.575 (inactive). Also, the NADPH fluorescence slope in test [5] is 1.3e-05 (inactive). In addition, in test [6], the slope is 0.00656 (inactive).

As for `CCc1nnc(NC(=O)COC(=O)CN2C(=O)c3ccccc3C2=O)s1`, the cell count in test [1] amounted to 375. In addition, the inhibition in test [1] is 4.7% (inactive); in test [3], 4.5% (inactive); in test [7] it was -1.09% (inactive); in test [8], 12.5% (inactive). For the same compound, the inhibition of aggregation in test [2] was 7.1% (inactive). Besides, the nuclei count in test [2] stood at 91.2%; in test [3], 84.7%. Further, in test [4], the fluorescence slope was -0.53 (inactive). In addition, in test [5], the NADPH fluorescence slope is -4.4e-05 (inactive). For the same compound, the slope in test [6] was 0.00636 (inactive).

On to `CC(C)CNS(=O)(=O)c1ccc(OCC(=O)Nc2ccc3c(c2)OCO3)c(Cl)c1`, for which the cell count in test [1] worked out at 463. For the same compound, the inhibition was -12.1% (inactive) in test [1], -0.6% (inactive) in test [3], 6.42% (inactive) in test [7] and 19.3% (inactive) in test [8]. In addition, in test [2], the inhibition of aggregation was -1.9% (inactive). The nuclei count in test [2] was found to be 81.6%; in test [3], 85.5%. The fluorescence slope in test [4] was -0.377 (inactive). Also, in test [5], the NADPH fluorescence slope was -2e-05 (inactive). For the same compound, the slope in test [6] was 0.00353 (inactive).

Take `CN(Cc1ccccc1)c1nc2c(c(=O)[nH]c(=O)n2C)n1Cc1ccccc1Cl`: the cell count in test [1] worked out at 364. The inhibition is -1% (inactive) in test [1], -18.5% (inactive) in test [3], 16% (inactive) in test [7] and 23.3% (inactive) in test [8]. Besides, the inhibition of aggregation in test [2] was -1.2% (inactive). Also, the nuclei count turned out to be 108% in test [2] and 102% in test [3]. Besides, in test [4], the fluorescence slope is -0.6 (inactive). Moreover, the NADPH fluorescence slope in test [5] is -2.7e-05 (inactive). The slope in test [6] was 0.00484 (inactive).

Consider `O=C(Nc1ccc2nc(-c3cccs3)[nH]c2c1)c1ccco1`, for which the cell count in test [1] stood at 334. The inhibition is -0.7% (inactive) in test [1], -132% (inactive) in test [3], -35.6% (inactive) in test [7] and -87.4% (inactive) in test [8]. For the same compound, in test [2], the inhibition of aggregation is 23% (inactive). Moreover, the nuclei count in test [2] turned out to be 78.8%; in test [3], 119%. In addition, the fluorescence slope in test [4] is -0.429 (inactive). For the same compound, the NADPH fluorescence slope in test [5] was -7.7e-05 (inactive). Further, in test [6], the slope is 0.00445 (inactive).

In the case of `O=C(CCNS(=O)(=O)c1ccc(Cl)cc1)NCc1ccccn1`, the cell count in test [1] was determined as 609. Moreover, the inhibition was -21.1% (inactive) in test [1], 0.3% (inactive) in test [3], 17.1% (inactive) in test [7] and 21.6% (inactive) in test [8]. The inhibition of aggregation in test [2] is 5.7% (inactive). Besides, the results for the nuclei count in test [2] and in test [3] were 78.6% and 101%, respectively. Moreover, in test [4], the fluorescence slope was -0.318 (inactive). The NADPH fluorescence slope in test [5] was 8.2e-06 (inactive). Moreover, in test [6], the slope is 0.00312 (inactive).

Regarding `CN(C)C(=O)c1ccc(COc2ccccc2Br)o1`, the cell count in test [1] was found to be 730. For the same compound, the inhibition in test [1] was -11% (inactive); in test [3], -26.4% (inactive); in test [7], -40.1% (inactive); in test [8] it was -62.5% (inactive). The inhibition of aggregation in test [2] is 27.2% (inactive). Also, the figures for the nuclei count in test [2] and in test [3] were 71.4% and 104%, respectively. Moreover, the fluorescence slope in test [4] was -0.606 (inactive). Moreover, the NADPH fluorescence slope in test [5] is -2.2e-05 (inactive). For the same compound, the slope in test [6] is 0.0062 (inactive).

On to `COc1ccc(S(=O)(=O)C(C#N)c2nc3ccccc3nc2N2CCCC(C)C2)cc1` (stereo not given), for which the cell count in test [1] was 714. Moreover, the inhibition in test [1] was -5% (inactive); in test [3] it was 16% (inactive); in test [7], 13% (inactive); in test [8], 0.928% (inactive). For the same compound, in test [2], the inhibition of aggregation is -12.7% (inactive). Besides, the nuclei count in test [2] stood at 92.2%; in test [3], 113%. For the same compound, the fluorescence slope in test [4] was -0.417 (inactive). Besides, the NADPH fluorescence slope in test [5] was 7.1e-06 (inactive). Further, the slope in test [6] was 0.00445 (inactive).

Regarding `Cc1cc(OCC(=O)NCCO)cc(C)c1Cl`, the cell count in test [1] was determined as 419. The inhibition in test [1] is -2.3% (inactive); in test [3], 28.3% (inactive); in test [7] it was -0.456% (inactive); in test [8], 24.5% (inactive). In test [2], the inhibition of aggregation is 11.1% (inactive). Further, the figures for the nuclei count in test [2] and in test [3] were 73.3% and 92.3%, respectively. Further, the fluorescence slope in test [4] is -0.428 (inactive). In test [5], the NADPH fluorescence slope is 2.8e-05 (inactive). Besides, the slope in test [6] is 0.00371 (inactive).

For `CC(C)CCn1c(=O)c2ccccc2n2c(CN(C)Cc3ccccc3)nnc12`, in test [1], the cell count came out at 486. The inhibition in test [1] was -14.2% (inactive); in test [3], -78.1% (inactive); in test [7], 8.18% (inactive); in test [8], 26.3% (inactive). Moreover, in test [2], the inhibition of aggregation was 0.2% (inactive). Also, the nuclei count was 101% in test [2] and 170% in test [3]. The fluorescence slope in test [4] was -0.537 (inactive). Further, the NADPH fluorescence slope in test [5] was 1.9e-05 (inactive). Besides, the slope in test [6] is 0.00576 (inactive).

For `COc1cccc(NC(=O)C2CCCN(S(=O)(=O)c3cccc4cccnc34)C2)c1` (stereo not given), in test [1], the cell count is 604. The inhibition in test [1] is -1.7% (inactive); in test [3] it was -62.8% (inactive); in test [7], 2% (inactive); in test [8], 23.1% (inactive). Also, the inhibition of aggregation in test [2] is 25.4% (inactive). The figures for the nuclei count in test [2] and in test [3] were 90.7% and 106%, respectively. Besides, the fluorescence slope in test [4] was -0.559 (inactive). Also, the NADPH fluorescence slope in test [5] was -2e-05 (inactive). Also, the slope in test [6] was 0.00606 (inactive).

For `CC1=C(C(=O)Nc2ccccc2)C(c2ccco2)C(C#N)=C(SCC(=O)Nc2cccc(C)c2C)N1` (stereo not given), the cell count in test [1] came out at 625. The inhibition is 15.7% (inactive) in test [1], -16.6% (inactive) in test [3], 9.65% (inactive) in test [7] and 21.2% (inactive) in test [8]. Further, in test [2], the inhibition of aggregation is 16% (inactive). Besides, the figures for the nuclei count in test [2] and in test [3] were 89.5% and 129%, respectively. In test [4], the fluorescence slope is -0.412 (inactive). Besides, in test [5], the NADPH fluorescence slope was -1.1e-05 (inactive). For the same compound, the slope in test [6] was 0.00681 (inactive).
